A selection: hits, their analogues and other compounds. The true share with any hit is near 3.1%.
KLK7 zymogen act: activates the human kallikrein-7 zymogen. purified proKLK7, EDANS-DABCYL substrate fluorescence; 100% is mature enzyme control, 0% vehicle. activation, % at 7 µM. 370,000 tested, 0.9% active. AID 652039;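 active = activation above the mean of all tested compounds plus 3 SD, computed per campaign excluding outliers beyond control limits, cut at about 13% in these data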
Target sequence (P49862 whole entry, looked up): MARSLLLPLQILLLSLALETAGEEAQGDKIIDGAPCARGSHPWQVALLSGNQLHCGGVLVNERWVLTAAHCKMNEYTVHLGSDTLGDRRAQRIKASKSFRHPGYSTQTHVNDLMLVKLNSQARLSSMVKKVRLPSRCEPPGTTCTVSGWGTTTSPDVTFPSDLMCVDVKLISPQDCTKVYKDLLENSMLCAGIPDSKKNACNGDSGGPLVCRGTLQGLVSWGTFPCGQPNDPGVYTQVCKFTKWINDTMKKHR
UHRF1 MBD2 ctr: blocks human UHRF1 binding to methylated DNA | Q96T88 | UHRF1 binding to methylated oligo, TR-FRET | inhibition, % at 4.4 µM | 370,000 tested, 0.75% active | AID 687016; in the data active = inhibition above about 21%;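 also: UHRF1 SRA domain binding a hemimethylated CpG hairpin DNA probe; 0% = median of test compound wells and 100% = reference inhibitor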
Neddyl block: cullin neddylation inhibition; TR-FRET cullin neddylation, biochemical; calls only at 25 µM; 360,000 tested, 0.58% active; AID 651699; in the data active = inhibition above about 36%
MBD2 inh: MBD2-methylated oligo binding inhibition. Q9UBB5. TR-FRET, MBD2 binding to methylated oligonucleotide. inhibition, % at 4.4 µM. 370,000 tested, 0.31% active; in the data active = inhibition above about 13%
Rin1-Abl PPI inh: human Rin1-Abl interaction inhibition; inhibition, % at 7.35 µM; 360,000 tested, 0.4% active; AID 588664; P00519+Q13671; TR-FRET Rin1/Abl binding, biochemical; in the data active = inhibition above about 5%, passing the limit was not always enough
LEDGF integ inh: blocks HIV-1 LEDGF/p75-dependent DNA integration; TR-FRET IN-LEDGF/p75 DNA integration, Eu/Cy5; inhibition, % at 3.7 µM; 370,000 tested, 0.64% active;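 active = inhibition above the screen-wide mean plus 3 SD, cut at about 13% in these data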;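 also: signal is the Cy5 over europium emission ratio at 671 and 618 nm; 0% = plate median of compound wells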
KLK7 act conf: proKLK7 activation, confirmation. activation, % at 7 µM. AID 686949. purified proKLK7, EDANS-DABCYL substrate fluorescence; scaled: vehicle 0, mature enzyme 100. 3,200 tested, 68% active. shares compounds with KLK7 zymogen act;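 active = activation, as change over the incubation, above the mean of all tested compounds plus 3 SD, cut at about 13% in these data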
EDANS-DABCYL int: counter-screen for kallikrein-7 activators: EDANS-DABCYL optical interference; 3,200 tested, 80% active; EDANS-DABCYL substrate fluorescence interference, no enzyme, 4 h; solvent 0%, active enzyme control 100%; activation, % at 7 µM; shares compounds with KLK7 zymogen act;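 active = activation above the all-compound mean plus 3 SD, ignoring values outside control-based bounds, cut at about 4.8% in these data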;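 also: value is the 4 h activation minus the activation read at time zero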
Active calls of the source: *; i = inactive; · = no result shown; + = active, no number.

SMILES	KLK7 zymogen act	UHRF1 MBD2 ctr	Neddyl block	MBD2 inh	Rin1-Abl PPI inh	LEDGF integ inh	KLK7 act conf	EDANS-DABCYL int
COc1ccc(C(=O)N2CCCC(Nc3ccc(F)cc3)C2)c(OC)c1 (configuration not stated)	0	-4	i	3	-1	-3	·	·
COC(=O)C1=C(C)NC2=C(C(=O)CC(C)(C)C2)C1c1ccccn1 (configuration not stated)	4	0	·	-2	-3	0	·	·
CCOC(=O)C1=C(COC(=O)c2sccc2C)NC(=O)NC1C (configuration not stated)	0	6	i	10	3	-3	·	·
CC(=O)Nc1ccc(S(=O)(=O)NCCC(=O)OCC(=O)NCc2ccccc2)cc1	1	0	i	-5	0	4	·	·
O=C1NN=C(CSc2n[nH]c(=S)s2)CS1	1	0	i	0	2	1	·	·
Cc1ccc(C(=O)Nc2ccc(NC(=O)c3ccc(C)o3)cc2)o1	29*	1	i	1	0	-2	31*	18*
c1cc(Nc2ncnc3sc4c(c23)CCC4)ccn1	32*	-2	·	-3	-5	-1	56*	64*
O=c1oc2c3c4c(cc2s1)CCCN4CCC3	-1	-7	i	-4	4	10	·	·
Cc1ccc2[nH]c(=O)c3cc(C(=O)NCCN4CCN(C)CC4)sc3c2c1	17*	-2	·	4	-8	2	-18	-22
O=C(CSc1nnc(-c2ccccc2F)n1C1CC1)Nc1cccnc1Cl	0	-2	i	-1	-6	6	·	·
CCCCc1cc(=O)oc2c3c(cc(OCC(=O)NCCCO)c12)OC(C)(C)CC3	24*	-1	·	-6	-1	1	-33	-34
Cc1ccc(S(=O)(=O)c2c(N)n(CCCO)c3nc4ccccc4nc23)cc1	14*	2	·	-6	4	13	-46	-48
COc1ccc2nc(NC(=O)c3cccs3)sc2c1	25*	18	i	5	1	4	2	1
O=C(NCc1ccc(Cl)s1)C1CCC(=O)N(CCc2cccc(F)c2)C1 (configuration not stated)	0	-1	i	3	-4	1	·	·
CC(C)CNC(=O)COC(=O)c1cc(Cl)cc(Cl)c1N	21*	1	·	-3	-1	-1	-9	-16
COc1ccc(-c2cc(-c3ccccc3)nc(=O)[nH]2)cc1	62*	0	·	-3	1	0	31*	46*
CCCCC1OC2(C)OC(=N)C1(C#N)C(C#N)(C#N)C2c1ccccc1 (configuration not stated)	14*	1	·	3	0	1	47*	50*
CC(C)N(C(=O)[C@H]1C[C@H](CC(=O)NCCC2=CCCCC2)C(=O)N2CCc3c([nH]c4cc(-c5ccco5)ccc34)[C@]12C)C(C)C	-4	0	·	-3	-3	5	·	·
Cn1c(=O)c2cc(NC(=O)Nc3cccnc3)ccc2n1Cc1ccc(Cl)cc1	6	-2	·	4	-1	-1	·	·
Cc1ccc(CCNc2ncnc(Cl)c2N)cc1	-1	4	i	-3	-1	-5	·	·
N#CCCN1CCN(C2=NC(=O)/C(=C\c3cccs3)S2)CC1	0	-5	i	-3	-4	6	·	·
COC(=O)[C@H](CC(C)C)N(CCc1cn(CC2CCCCC2)nn1)S(=O)(=O)c1ccc(F)cc1Br	1	2	·	5	·	-1	·	·
CCC(C)NC(=O)CSc1nc2ccccc2c(=O)n1CCCC(=O)NCC1CCCO1 (configuration not stated)	0	0	i	-1	-4	0	·	·
Cc1ccc(N(CC(=O)N/N=C/c2cc(C)n(-c3ccccc3C)c2C)S(C)(=O)=O)cc1	-1	-1	i	0	4	3	·	·
Cc1coc2c(C)c3oc(=O)c(CCC(=O)N[C@H](C(=O)O)C(C)C)c(C)c3cc12	16*	5	·	-3	0	-1	8	10*
SMILES	KLK7 zymogen act	UHRF1 MBD2 ctr	Neddyl block	MBD2 inh	Rin1-Abl PPI inh	LEDGF integ inh	KLK7 act conf	EDANS-DABCYL int
CNc1cncc(-c2ccc(O)cc2C)n1	3	0	i	-4	-2	-4	·	·
CC(Sc1nc2c(cc1C#N)CCCCC2)C(=O)O (configuration not stated)	1	2	·	0	·	-1	·	·
COC(=O)CSc1nc(C)cc(C)c1C#N	58*	2	i	1	4	6	125*	121*
[O-][n+]1cccc2cccc(O)c21	0	2	i	-5	4	-4	·	·
CCOC(=O)c1ccc(-n2[nH]c(-c3ccccc3)cc2=O)cc1	0	13	i	1	-2	6	·	·
Cc1cc(C)c2nc(NNC(=O)c3cc(-c4cccs4)nc4ccccc34)sc2c1	13*	0	i	-5	0	-4	10	12*
O=C(O)COc1ccc2nsnc2c1Cl	19*	-2	·	-8	-5	-2	27*	24*
O=C(c1cc(-c2ccccc2)nc2ccccc12)N1CCCC1	0	4	i	-5	2	1	·	·
Nc1ccc2nc3c(=O)n(C4CCCCC4)c(=O)[nH]c3nc2c1	14*	-96	i	-30	-26	-2	8	7.6*
O=C1c2ccccc2-c2n[nH]c3cccc1c23	63*	-3	+	-3	-8	-3	74*	75*
CS(=O)(=O)Nc1ccc(-c2cn3cccnc3n2)cc1	123*	-2	·	-4	-1	-3	39*	39*
CC(=O)Nc1ccc(S(=O)(=O)Nc2nc3ccccc3nc2-n2ccc(=NC(=O)c3ccc(F)cc3)cc2)cc1	81*	-36	i	-10	1	-2	96*	87*
O=C(Nc1ccccc1C(=O)Nc1ccccc1C(=O)NCc1ccco1)c1ccco1	20*	-4	i	-4	2	0	-103	-119
N#Cc1c(N)n(CCNC(=O)c2cccs2)c2nc3ccccc3nc12	53*	-10	·	-4	-1	0	71*	82*
COc1ccc2c(C)cc(=O)oc2c1OCC(O)CN1CCOCC1 (configuration not stated)	15*	-2	·	-2	0	7	7	10*
O=C(O)C1=C[C@H](c2cccs2)C[C@H](OCc2ccc(CO)cc2)O1	0	1	i	-6	-2	0	·	·
CC(=O)Nc1ncnc2c1c(-c1ccc(Cl)cc1)nn2C(C)(C)C	13*	3	·	-6	2	1	1	0
CCNC(=O)N(C)[C@H]1C[C@H]2c3[nH]c4ccccc4c3CCN2C[C@H]1[C@H](C)O	17*	-5	i	-3	3	1	0	2
